# Measured values reported in PubChem BioAssay AID435000 (NMMLSC, 2010).
# The list shows a part of the results. Unmarked numbers belong to inactive results.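 The calls were made as follows: active = fluorescence response below 15%; inactive = the rest.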
# Assay: yeast superoxide dye artefact check – S. cerevisiae BY4741, flow cytometry, artefact control for yeast caloric restriction mimetic project (AID 435000);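 also: percent of the mean fluorescence averaged over all compound wells on the plate; lower means stronger quenching of DHE signal or ROS scavenging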
# Conditions: S. cerevisiae BY4741, DHE fluorescence, at 10 µM, hits give low values
row,Compound,fluorescence response [%]
1,COc1cc(NC(=O)CSc2ccc(-c3cccnc3)nn2)cc(OC)c1,123
2,O=[N+]([O-])c1ccc2c(c1)Nc1nc3ccccc3nc1N2,92.7
3,O=C(CSCc1ccccc1)Nc1ccccc1,111
4,COc1ccc(NC(C)=O)cc1NC(=O)CN1CCN(c2ccccn2)CC1,96.8
5,CC(=O)C[C@@H](O)CC(=O)[C@H]1OC(=O)CCCCCCc2ccccc21,113
6,COC(=O)CNC(=O)c1ccc(OC2CCN(C(=O)C3CC3)CC2)cc1,113
7,CC(=O)c1ccc2c(c1)c1ccccc1n2CC(C)C,107
8,COc1ccc(CCNC(=O)c2ccccc2-c2ccccc2C(=O)O)cc1OC,110
9,NC(=S)Nc1c(Cl)cccc1Cl,97.4
10,Cc1cc2oc(C(=O)Nc3c(C)n(C)n(-c4ccccc4)c3=O)c(C)c2cc1Cl,95.3
11,O=C(O)c1ccc(F)c(S(=O)(=O)Nc2ccccc2)c1,90.9
12,CSc1sc(C(=O)NNC(=O)c2ccc(Cl)cc2)c2c1C=CCC2,92.4
13,CC(=O)NC1=NN(C(C)=O)C(C)(CCS(=O)(=O)c2ccc(Cl)c(Cl)c2)S1 (configuration not stated),112
14,CSc1ncc(Cl)c(C(=O)Nc2cc(C)ccc2C)n1,95.1
15,O=C(O)C1CCCN1S(=O)(=O)c1ccc(Br)cc1 (configuration not stated),90.2
16,CC1CCCN(S(=O)(=O)c2ccc(C(=O)Nc3nnc(-c4ccncc4)o3)cc2)C1 (configuration not stated),109
17,CCn1c2ccccc2c2cc(CC(N)=O)ccc21,105
18,COc1cc(-c2nnn(CC(=O)NCc3ccccc3)n2)cc(OC)c1OC,99.2
19,Cc1ccc(NC(=O)Cn2nc(C)c3ccccc3c2=O)c(C)c1,110
20,O=C(Nc1ccccc1N1CCCC1)c1ccc2ccccc2c1,103
21,Cc1cc(=O)n2[nH]c(-c3cccc(Cl)c3)cc2n1,92.6
22,CCN(CC)c1ccc(NC(=O)CN2CCN(c3ccccn3)CC2)cc1,95.7
